Laboratory results: PubChem BioAssay (NCI)
Several values for one entry are separate records, joined by “and”; a condition that tells them apart may be missing. Identical values can stand only once. The panel holds about 79,000 compounds, 15% with a hit somewhere; the sample as a whole holds those more often. Activity calls are given as the source filed them. Cut-off read from the data, not from the text of the source: active = growth inhibition above about 70%; inactive = the rest. Where a SMILES comes first, the peptide text is derived from it. The star is where a group is joined. Cbz = O=C(OCc1ccccc1)*; OBn = c1ccc(CO*)cc1

Test: NCI Yeast Anticancer Drug Screen. Data for the rad50 strain (AID 155);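 note: 0% = growth of vehicle-only cultures of the same strain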
Conditions: S. cerevisiae rad50 strain growth inhibition, active compounds read high; at 50.0 µM unless noted
Method in brief: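 A DNA repair-deficient yeast mutant serves as the test organism; compound-induced growth inhibition is calculated against vehicle-treated cells.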
In the case of `O=C1c2c(O)ccc(O)c2C(=O)c2c(NCCNCCO)ccc(NCCNCCO)c21`, the growth inhibition is reported as 61.9% (inactive) and 31.9% (inactive).
With `CC(O)CNC1=CC(=O)C(=O)c2ccccc21` (stereo not drawn) the growth inhibition was -13.3% (inactive).
In the case of `COCCOC(=O)OCCOC`, the growth inhibition is reported as -1.5% (inactive).
In the case of `COc1ccccc1CN1CCCN(Cc2ccccc2OC)C1c1ccc(N(C)C)cc1`, the growth inhibition is reported as 59.6% (inactive).
With `NC(=S)Cc1ccncc1` the growth inhibition was 12.8% (inactive).
With `CN(C)c1cccc2c(S(=O)(=O)NCCCNCCN)cccc12` the growth inhibition was 7.6% (inactive).
In the case of `CCCCCCCCCCCC`, the growth inhibition is reported as -33.9% (inactive).
For `CCSCCC#N`, the growth inhibition was 11.2% (inactive).
For `CCCC1SCC(=O)N1c1nncs1` (stereo not drawn), the growth inhibition was 6.5% (inactive).
In the case of `O=C1C(Br)=C[C@H]2C3C=CC(Br)(C3=O)[C@@H]12` (stereo partly drawn), the growth inhibition is reported as 20.8% (inactive).
In the case of `CC1=CSC2=NCCCCN12`, the growth inhibition is reported as -9.5% (inactive).
In the case of `Oc1ccccc1-c1cc(-c2ccccc2)nc(NCCCNc2nc(-c3ccccc3)cc(-c3ccccc3O)n2)n1`, the growth inhibition is reported as -11.2% (inactive).
For `Cc1ccc2nc(NC(=O)C(=O)C(C#N)c3nc4ccccc4s3)sc2c1` (stereo not drawn), the growth inhibition was 11.2% (inactive).
For `CNC(=O)N(CCCC(NC(C)=O)C(=O)NCc1ccccc1)Cc1ccccc1` (stereo not drawn), the growth inhibition was 16.1% (inactive).
For `COC(=O)CC(C)N(c1ccc(Cl)c(Cl)c1)S(=O)(=O)c1ccc(C)cc1` (stereo not drawn), the growth inhibition was 37.9% (inactive).
In the case of `CSC(N)=Nc1cccc2ccccc12`, the growth inhibition is reported as -44.2% (inactive).
For `OC(c1ccc(OCc2ccccc2)cc1)c1ccccn1` (stereo not drawn), the growth inhibition was -1.15% (inactive).
For `O=C1NC(=O)c2c(O)cccc21`, the growth inhibition was 38.5% (inactive).
In the case of `CN(C)c1ccc(/C=C/C(=O)N[C@@H]2C(=O)N3[C@@H]2SC(C)(C)[C@@H]3C(=O)O)cc1`, the growth inhibition is reported as -10.3% (inactive).
In the case of `CCn1nc(C)c2c1C(=O)NC(C)C(=O)N2` (stereo not drawn), the growth inhibition is reported as -22.6% (inactive).
In the case of `Cc1ccc(C2OC3=C(Nc4ccc([N+](=O)[O-])cc4N3)C2=O)cc1` (stereo not drawn), the growth inhibition is reported as 10.1% (inactive).
With `O=C(O)c1cccnc1C(=O)O` the growth inhibition was -23.8% (inactive) and 10.8% (inactive).
For `CCCCCCN(CCCCCC)CC(O)c1cc(-c2ccc(Cl)cc2)nc2c(Cl)cccc12` (stereo not drawn), the growth inhibition was -21.2% (inactive).
In the case of `CC(C)(O)C(O)c1ccccc1` (stereo not drawn), the growth inhibition is reported as 10.9% (inactive).
For `CN(O)C(=O)CCC(NC(=O)CCC(N)C(=O)O)C(=O)NCC(=O)O` (stereo not drawn), the growth inhibition was -25.4% (inactive).
For `COC(=O)C(Cc1ccc(O)cc1)NC(=O)C(CC(=O)OCc1ccccc1)NC(=O)OCc1ccccc1` (stereo not drawn) (Cbz-Asp(OBn)-Tyr-OMe; configuration not given here), the growth inhibition was -11.3% (inactive).
With `CC#CC#C/C(=C/C=CC(=O)OC)SC` the growth inhibition was 1.95% (inactive).
With `CCC(CC)/C(=N/Nc1ccc([N+](=O)[O-])cc1[N+](=O)[O-])C1=CCCCC1` the growth inhibition was -8.3% (inactive).
With `NC(=O)C1CC1` the growth inhibition was -9.4% (inactive).
In the case of `O=C(NO)c1ccccc1`, the growth inhibition is reported as 17.1% (inactive).
With `COc1cccc(C2c3cc4c(cc3OC(C)(O)C2C)OCO4)c1O` (stereo not drawn) the growth inhibition was -4.7% (inactive).
In the case of `Cc1cc2nncn2c2ccccc12`, the growth inhibition is reported as 9.15% (inactive).
With `O=C(NC1(Sc2ccccc2)CC1)c1ccc(Cl)cc1` the growth inhibition was 17.8% (inactive).
In the case of `CCOC(=O)Cn1cncc1C`, the growth inhibition is reported as -33.6% (inactive).
For `COc1ccc(N=Nc2nc(N)c(C(N)=O)[nH]2)cc1`, the growth inhibition was -8.65% (inactive).
With `O=C1NC(=S)S/C1=C/C=C/c1ccccc1` the growth inhibition was -21.4% (inactive).
With `CCN(CC)CCOC(=O)c1cc2ccccc2s1` the growth inhibition was 23.2% (inactive).
In the case of `CC(C)=NOc1ccccc1[N+](=O)[O-]`, the growth inhibition is reported as 8.65% (inactive).
For `CCCCOC(=O)NC(=O)c1cc2cc(Cl)ccc2oc1=O`, the growth inhibition was 4.65% (inactive).

Test: NCI Yeast Anticancer Drug Screen. Data for the mec2-1 strain (AID 157)
Conditions: S. cerevisiae mec2-1 strain, active compounds read high; at 50.0 µM unless noted
Method in brief: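 Yeast mec2-1 mutant treated with compound. Readout: growth inhibition vs vehicle controls.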
In the case of `O=C1c2c(O)ccc(O)c2C(=O)c2c(NCCNCCO)ccc(NCCNCCO)c21`, the growth inhibition is reported as 21.6% (inactive) and -16.4% (inactive).
In the case of `CC(O)CNC1=CC(=O)C(=O)c2ccccc21` (stereo not drawn), the growth inhibition is reported as -26.1% (inactive).
With `COCCOC(=O)OCCOC` the growth inhibition was 3.65% (inactive).
In the case of `COc1ccccc1CN1CCCN(Cc2ccccc2OC)C1c1ccc(N(C)C)cc1`, the growth inhibition is reported as 32.6% (inactive).
In the case of `NC(=S)Cc1ccncc1`, the growth inhibition is reported as 6.15% (inactive).
In the case of `CN(C)c1cccc2c(S(=O)(=O)NCCCNCCN)cccc12`, the growth inhibition is reported as -18.4% (inactive).
In the case of `CCCCCCCCCCCC`, the growth inhibition is reported as 25.4% (inactive).
With `CCSCCC#N` the growth inhibition was 4.75% (inactive).
In the case of `CCCC1SCC(=O)N1c1nncs1` (stereo not drawn), the growth inhibition is reported as 3.5% (inactive).
With `O=C1C(Br)=C[C@H]2C3C=CC(Br)(C3=O)[C@@H]12` (stereo partly drawn) the growth inhibition was 14.9% (inactive).
With `CC1=CSC2=NCCCCN12` the growth inhibition was 2.3% (inactive).
With `Oc1ccccc1-c1cc(-c2ccccc2)nc(NCCCNc2nc(-c3ccccc3)cc(-c3ccccc3O)n2)n1` the growth inhibition was 8% (inactive).
For `Cc1ccc2nc(NC(=O)C(=O)C(C#N)c3nc4ccccc4s3)sc2c1` (stereo not drawn), the growth inhibition was 1.75% (inactive).
In the case of `CNC(=O)N(CCCC(NC(C)=O)C(=O)NCc1ccccc1)Cc1ccccc1` (stereo not drawn), the growth inhibition is reported as 3.4% (inactive).
With `COC(=O)CC(C)N(c1ccc(Cl)c(Cl)c1)S(=O)(=O)c1ccc(C)cc1` (stereo not drawn) the growth inhibition was -0.15% (inactive).
For `CSC(N)=Nc1cccc2ccccc12`, the growth inhibition was -59% (inactive).
With `OC(c1ccc(OCc2ccccc2)cc1)c1ccccn1` (stereo not drawn) the growth inhibition was -0.65% (inactive).
For `O=C1NC(=O)c2c(O)cccc21`, the growth inhibition was 23.6% (inactive).
In the case of `CN(C)c1ccc(/C=C/C(=O)N[C@@H]2C(=O)N3[C@@H]2SC(C)(C)[C@@H]3C(=O)O)cc1`, the growth inhibition is reported as -10.8% (inactive).
In the case of `CCn1nc(C)c2c1C(=O)NC(C)C(=O)N2` (stereo not drawn), the growth inhibition is reported as -33% (inactive).
With `Cc1ccc(C2OC3=C(Nc4ccc([N+](=O)[O-])cc4N3)C2=O)cc1` (stereo not drawn) the growth inhibition was 7.75% (inactive).
In the case of `O=C(O)c1cccnc1C(=O)O`, the growth inhibition is reported as -8.85% (inactive) and -5.35% (inactive).
In the case of `CCCCCCN(CCCCCC)CC(O)c1cc(-c2ccc(Cl)cc2)nc2c(Cl)cccc12` (stereo not drawn), the growth inhibition is reported as -8.05% (inactive).
For `CC(C)(O)C(O)c1ccccc1` (stereo not drawn), the growth inhibition was 7% (inactive).
For `CN(O)C(=O)CCC(NC(=O)CCC(N)C(=O)O)C(=O)NCC(=O)O` (stereo not drawn), the growth inhibition was -9.3% (inactive).
For `COC(=O)C(Cc1ccc(O)cc1)NC(=O)C(CC(=O)OCc1ccccc1)NC(=O)OCc1ccccc1` (stereo not drawn) (Cbz-Asp(OBn)-Tyr-OMe; configuration not given here), the growth inhibition was -5.95% (inactive).
In the case of `CC#CC#C/C(=C/C=CC(=O)OC)SC`, the growth inhibition is reported as -18.9% (inactive).
In the case of `CCC(CC)/C(=N/Nc1ccc([N+](=O)[O-])cc1[N+](=O)[O-])C1=CCCCC1`, the growth inhibition is reported as -12.1% (inactive).
In the case of `NC(=O)C1CC1`, the growth inhibition is reported as 2.25% (inactive).
In the case of `O=C(NO)c1ccccc1`, the growth inhibition is reported as -29.6% (inactive).
With `COc1cccc(C2c3cc4c(cc3OC(C)(O)C2C)OCO4)c1O` (stereo not drawn) the growth inhibition was -3.75% (inactive).
With `Cc1cc2nncn2c2ccccc12` the growth inhibition was -3.55% (inactive).
For `O=C(NC1(Sc2ccccc2)CC1)c1ccc(Cl)cc1`, the growth inhibition was 6.8% (inactive).
In the case of `CCOC(=O)Cn1cncc1C`, the growth inhibition is reported as -6.6% (inactive).
For `COc1ccc(N=Nc2nc(N)c(C(N)=O)[nH]2)cc1`, the growth inhibition was -7.55% (inactive).
With `O=C1NC(=S)S/C1=C/C=C/c1ccccc1` the growth inhibition was 3.8% (inactive).
In the case of `CCN(CC)CCOC(=O)c1cc2ccccc2s1`, the growth inhibition is reported as 8.85% (inactive).
With `CC(C)=NOc1ccccc1[N+](=O)[O-]` the growth inhibition was 6.15% (inactive).
With `CCCCOC(=O)NC(=O)c1cc2cc(Cl)ccc2oc1=O` the growth inhibition was 17.9% (inactive).
